Assay outcomes from PubChem.
DT40 TDP1 CPT – growth inhibition of DT40 Tdp1-/-;hTDP1 cells with camptothecin (screen for TDP1 inhibitors); Potency, µM (series often up to 46.2 µM), actives largely listed as inhibitors; actives 12% (n = 420,000); chicken DT40 Tdp1-/-;hTDP1 cells + 20 nM CPT, ATP luminescence, 48 h; also: nearly all actives have a fitted effect of over 55% in size
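Cell growth measured by CellTiter-Glo luminescence after a minimum 48 h, 37 C compound exposure with 20 nM CPT in Tdp1-knockout DT40 cells stably expressing hTDP1, seeded 400/well; qHTS titration format.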
HT1080 IDH1KD tx – toxicity to HT-1080 IDH1 knockdown cells (counter line); AID 686971; Potency, µM (highest dose often 46.1 µM), hits mostly cytotoxic; actives 2% (n = 360,000); HT-1080 IDH1 knockdown viability, ATP luminescence, 48 h
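HT-1080-IDH1KD cells (IDH1 knocked down), 750/well in RPMI with 5% FBS, treated with compound 48 h at 37 degrees C. Viability by CellTiter-Glo luminescence, normalised to DMSO and no-cell wells; concentration-response curves classed.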
DT40 TDP1 no CPT – qHTS for Inhibitors of human tyrosyl-DNA phosphodiesterase 1 (TDP1): qHTS in cells in absence of CPT | Potency, µM (top dose mostly 46.2 µM), usual class: inhibitors | actives 15% (n = 420,000) | AID 686978, 2013 | DT40 Tdp1-/- hTDP1 cells, no CPT, ATP luminescence, 48 h; also: nearly all actives have a fitted effect of over 55% in size
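Chicken DT40 Tdp1-/- cells complemented with human TDP1, screened without camptothecin (DMSO vehicle only), 400 cells/well. Compounds pin-transferred, cells incubated at 37 °C for at least 48 hr. Growth read as ATP-dependent luminescence (CellTiter-Glo, 30 min at RT).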
HT1080-NT tox – kills 2HG-producing HT-1080-NT fibrosarcoma cells. HT-1080-NT fibrosarcoma viability, CellTiter-Glo ATP luminescence, 48 h. Potency, µM (top dose mostly 46.1 µM), most hits filed as cytotoxic. actives 1.6% (n = 360,000);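 also: NT is the 2HG producing partner of a matched IDH1 knockdown line; nearly all actives have a fitted effect of over 55% in size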
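Viability by CellTiter-Glo luminescence after 48 h compound exposure at 37C of HT-1080-NT cells (750/well, RPMI, 5% FBS). % activity scaled between DMSO wells and medium-only wells, then curve-fitted and categorized by curve class.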
IL1B secr inh – blocks inflammasome-driven IL-1 beta release; THP-1 LPS/ATP IL-1B secretion, AlphaLISA, 16 h; active compounds read low; activity change, % at 57.5 µM; actives 4.7% (n = 360,000); AID 743279; in the data active = activity change below about -50%; inconclusive = mostly about -30% to -49%
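THP-1 cells pretreated 1 hr with compounds (up to 57.5 uM final), then stimulated with LPS (250 ng/mL final) plus ATP (1.25 mM final); secreted IL-1B measured by AlphaLISA after 16 hr, decreased signal indicating inhibition.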
Each line names hits and unclear results; the compound was inactive in the other large screens. Sampled rows, rich in hits. Any-hit rate of the full collection: about 19%. Unless noted, calls follow the shape of the dose curve; as a rule, active = well fitted curve in the direction sought with a large enough effect; inconclusive = small, poorly fitted or top-dose-only effect, or another doubt; inactive = no such curve, though single readings can be large; an effect the other way counts as inactive or inconclusive.

CC(C)CN(Cc1cc(=O)oc2cc(-c3ccccc3)c(O)cc12)CC(C)C	DT40 TDP1 CPT inconclusive, HT1080 IDH1KD tx inconclusive, DT40 TDP1 no CPT inconclusive, HT1080-NT tox 25.9µM
COc1ccc(-c2cc3ccccc3n2CC(O)CNCCO)cc1 (centres undefined)	DT40 TDP1 CPT 23µM, DT40 TDP1 no CPT 15µM
C=C(C)C(=O)OC1(C(F)(F)F)Oc2cc(C)ccc2NC1=O (centres undefined)	DT40 TDP1 CPT 16.4µM, HT1080 IDH1KD tx inconclusive, DT40 TDP1 no CPT 16.4µM, HT1080-NT tox inconclusive, IL1B secr inh -72.9
COc1ccc(OC)c(C(=O)CN2CCN(S(=O)(=O)c3ccc(Br)cc3)CC2)c1	none
Cc1cn(C)c(CC(=O)N2CCN(c3ccc(F)cc3)CC2)c1C(=O)O	none (no result: HT1080 IDH1KD tx, HT1080-NT tox, IL1B secr inh)
FC(F)(F)c1cccc(-c2nnc(-c3ccccc3)c(N3CCOCC3)n2)c1	DT40 TDP1 CPT 18.4µM, DT40 TDP1 no CPT 16.4µM
Cn1c(C(=O)O)c(CC(=O)N2CCC(Cc3ccccc3)CC2)c2ccccc21	none
CCCCc1ncc(CN2CCN(Cc3ccc(C)cc3)C(CCO)C2)[nH]1 (centres undefined)	none
CC[C@]12c3[nH]c4cc(-c5ccco5)ccc4c3CCN1C(=O)[C@@H](CC(=O)NCCCOC)C[C@@H]2C(=O)N1CCN(C(=O)C2CC2)CC1	DT40 TDP1 CPT inconclusive, DT40 TDP1 no CPT inconclusive
COc1cccc(/C=N/NC(=O)c2ccc(=O)[nH]n2)c1O	DT40 TDP1 CPT 23µM, HT1080 IDH1KD tx 23µM, DT40 TDP1 no CPT 15µM, HT1080-NT tox inconclusive
OCC(O)C(O)C(O)C(O)c1nc2ccccc2[nH]1 (centres undefined)	none
CCOC(=O)N1CCN(C(=O)c2cn(C)c(=O)c3c2c2ccccc2n3C)CC1	DT40 TDP1 CPT inconclusive, HT1080 IDH1KD tx inconclusive, DT40 TDP1 no CPT 25µM, HT1080-NT tox inconclusive
COc1ccccc1C1(CC(=O)Nc2nccs2)CCOC(C(C)C)C1 (centres undefined)	DT40 TDP1 CPT 5.2µM, HT1080 IDH1KD tx inconclusive, DT40 TDP1 no CPT 4.6µM, HT1080-NT tox inconclusive
Brc1ccc(CSc2ccc3nnc(-c4cccnc4)n3n2)cc1	DT40 TDP1 CPT inconclusive, HT1080 IDH1KD tx inconclusive, DT40 TDP1 no CPT 21µM, HT1080-NT tox inconclusive
CCOc1ccc(NC(=O)c2ccccn2)cc1	HT1080 IDH1KD tx inconclusive, DT40 TDP1 no CPT 13µM, HT1080-NT tox inconclusive
O=C(NC(c1ccccc1)c1ccc2ccccc2n1)C1CCN(Cc2ccc(Cl)c(Cl)c2)CC1 (centres undefined)	DT40 TDP1 CPT inconclusive, HT1080 IDH1KD tx inconclusive, DT40 TDP1 no CPT 14.6µM, HT1080-NT tox inconclusive, IL1B secr inh inconclusive
COc1ccc(NC(=O)CCCn2c(=O)c3sccc3n(Cc3ccc(C)cc3C)c2=O)cc1	DT40 TDP1 CPT 21µM, DT40 TDP1 no CPT 16µM
CC(C)Cn1cnc2c(c(-c3ccccc3)c(-c3ccccc3)n2Cc2ccco2)c1=N	DT40 TDP1 CPT 21µM, HT1080 IDH1KD tx 16µM, DT40 TDP1 no CPT 18µM, HT1080-NT tox inconclusive, IL1B secr inh -65
CCOc1ccc(-c2nnc(SCC(=O)NCc3ccc(C)cc3)nc2-c2ccc(OCC)cc2)cc1	DT40 TDP1 CPT inconclusive, DT40 TDP1 no CPT 13µM (no result: HT1080 IDH1KD tx, HT1080-NT tox, IL1B secr inh)
CC(C)CNc1ncnc2c1sc1nc(N3CCOCC3)c3c(c12)CC(C)(C)OC3	DT40 TDP1 CPT inconclusive, DT40 TDP1 no CPT 10µM
Cc1cnc(-n2ncc(C(=O)NCc3ccccn3)c2C2CC2)nc1-c1cccs1	none (no result: HT1080 IDH1KD tx, HT1080-NT tox, IL1B secr inh)
CC(=O)Nc1ccc(Oc2ccc(S(=O)(=O)N3CCCC3)cn2)cc1	none
O=C1c2ccccc2NC(c2cccc(F)c2)N1Cc1ccccc1 (centres undefined)	IL1B secr inh inconclusive
COc1ccc(/C=C2\C(=O)OCc3cc(OC)c(OC)cc32)cc1OC	DT40 TDP1 CPT inconclusive, IL1B secr inh -51
CCOc1ccc(CNc2ncc(-c3ccccc3)n2C)cc1	DT40 TDP1 no CPT inconclusive
CN1C(=O)c2ccccc2C(C(=O)O)C1c1cccc(F)c1 (centres undefined)	DT40 TDP1 CPT inconclusive, DT40 TDP1 no CPT 26µM
Fc1cccc(Nc2c3c(nc4ccccc24)CCC3)c1	DT40 TDP1 CPT inconclusive, DT40 TDP1 no CPT 26µM, IL1B secr inh inconclusive
CCOc1ccccc1NC(=S)N(Cc1cc2ccc(C)cc2[nH]c1=O)CC1CCCN1CC (centres undefined)	DT40 TDP1 CPT 21µM, DT40 TDP1 no CPT 26µM, HT1080-NT tox inconclusive
